Experimental data from PubChem BioAssay AID1159580 (chemical genetic matrix, 2015).
Hit rate of the full screen: of about 5,500 compounds, about 2,000 (36%) were called active. Another 18% or so got no clear call; they are omitted. Rule as the data show it: active = normalized growth mostly below about 0.91 (no sharp cut-off); inconclusive = no clear call, values can overlap the other calls; inactive = mostly above about 0.92. The list shows a part of the results.

Test: chemical genetic growth profiling, strain panel (AID 1159580);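 also: tested at 20 µM; growth read once vehicle control cultures reached saturation at 30 °C; 1 = growth at the plate median or of vehicle wells; lower values mean less growth of the strain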
Details: growth OD
[1] = S. cerevisiae deletion strains, locus YAL013W, strain DEP1, stronger effect = lower value
[2] = S. cerevisiae deletion strains, locus YBR229C, strain ROT2, stronger effect = lower value
[3] = S. cerevisiae deletion strains, locus YDL101C, strain DUN1, stronger effect = lower value
[4] = S. cerevisiae deletion strains, locus YDR150W, strain NUM1, stronger effect = lower value
[5] = S. cerevisiae deletion strains, locus YEL061C, strain CIN8, stronger effect = lower value
[6] = S. cerevisiae deletion strains, locus YGR078C, strain PAC10, stronger effect = lower value
[7] = S. cerevisiae deletion strains, locus YHR030C, strain SLT2, stronger effect = lower value
[8] = S. cerevisiae deletion strains, locus YHR087W, strain rtc3, stronger effect = lower value
[9] = S. cerevisiae deletion strains, locus YJR043C, strain POL32, stronger effect = lower value
[10] = S. cerevisiae deletion strains, locus YJR075W, strain HOC1, stronger effect = lower value
[11] = S. cerevisiae deletion strains, locus YLR039C, strain RIC1, stronger effect = lower value
[12] = S. cerevisiae deletion strains, locus YLR058C, strain SHM2 (second series), stronger effect = lower value
[13] = S. cerevisiae deletion strains, locus YLR085C, strain ARP6, stronger effect = lower value
[14] = S. cerevisiae deletion strains, locus YLR262C, strain YPT6, stronger effect = lower value
[15] = S. cerevisiae deletion strains, locus YML094W, strain GIM5, stronger effect = lower value
[16] = S. cerevisiae deletion strains, locus YMR219W, strain ESC1, stronger effect = lower value
[17] = S. cerevisiae deletion strains, locus YMR263W, strain SAP30, stronger effect = lower value
[18] = S. cerevisiae deletion strains, locus YNL153C, strain GIM3, stronger effect = lower value
[19] = S. cerevisiae deletion strains, locus YNL298W, strain CLA4 (second series), stronger effect = lower value
[20] = S. cerevisiae deletion strains, locus YNL322C, strain KRE1, stronger effect = lower value
[21] = S. cerevisiae deletion strains, locus YNR030W, strain Alg12, stronger effect = lower value
[22] = S. cerevisiae deletion strains, locus YPL055C, strain LGE1, stronger effect = lower value
[23] = S. cerevisiae deletion strains, locus YPL241C, strain CIN2, stronger effect = lower value
[24] = S. cerevisiae deletion strains, locus YPR135W, strain CTF4, stronger effect = lower value
[25] = S. cerevisiae strains, strain wild type, stronger effect = lower value

Measured: normalized growth

CC(=O)/C(=C\N(C)C)Sc1nnc(C(F)(F)F)n1C
inactive: [1] 1.06 | [2] 1.03 | [3] 0.968 | [4] 1.02 | [5] 1.01 | [6] 1.01 | [7] 1.06 | [8] 1.04 | S. cerevisiae deletion strains, locus YJL187C, strain SWE1, stronger effect = lower value 0.998 | [9] 1.01 | [10] 0.987 | S. cerevisiae deletion strains, locus YKL190W, strain CNB1, stronger effect = lower value 0.993 | [11] 1.05 | [12] 1 | [13] 1.16 | [14] 1.01 | [15] 1.06 | [16] 1.02 | [17] 1.01 | S. cerevisiae deletion strains, locus YNL128W, strain TEP1, stronger effect = lower value 1.01 | [18] 1.02 | [19] 1.03 | [20] 1 | [21] 1.02 | [22] 1.09 | [23] 1.1 | [24] 1.21 | [25] 1.01

CC(=O)/C(=C\N(C)C)Sc1ccc(Cl)cc1
inactive: S. cerevisiae deletion strains, locus YDL134C, strain PPH21, stronger effect = lower value 0.976 | [4] 0.859 | [5] 0.989 | [7] 1.02 | [11] 0.876 | [13] 1.12 | [14] 0.873 | [15] 1.07 | [19] 1.03 | [21] 1.03 | S. cerevisiae deletion strains, locus YOL006C, strain TOP1, stronger effect = lower value 1.09 | [22] 0.933 | [23] 0.937 | [24] 1.29 | [25] 0.975
active: [1] 0.883 | [2] 0.82 | S. cerevisiae deletion strains, locus YCL061C, strain MRC1, stronger effect = lower value 0.838 | [3] 0.897 | [6] 0.817 | [8] 0.832 | [9] 0.888 | [10] 0.776 | [12] 0.817 | [16] 0.86 | [17] 0.839 | [18] 0.793 | [20] 0.819

Cc1c(NCN2C(=O)CCC2=O)cc2c(c1[N+](=O)[O-])C(C)(C)CC2(C)C
inactive: S. cerevisiae deletion strains, locus YAR019C, strain CDC15, stronger effect = lower value 0.963 | S. cerevisiae deletion strains, locus YBL105C, strain PKC1, stronger effect = lower value 0.962 | S. cerevisiae deletion strains, locus YBR135W, strain CKS1, stronger effect = lower value 0.967 | S. cerevisiae deletion strains, locus YBR136W, strain MEC1, stronger effect = lower value 0.959 | S. cerevisiae deletion strains, locus YBR160W, strain CDC28, stronger effect = lower value 0.967 | S. cerevisiae deletion strains, locus YDL017W, strain CDC7, stronger effect = lower value 0.961 | S. cerevisiae deletion strains, locus YDL028C, strain MPS1, stronger effect = lower value 0.962 | [3] 0.942 | S. cerevisiae deletion strains, locus YDL108W, strain KIN28, stronger effect = lower value 0.965 | S. cerevisiae deletion strains, locus YDL132W, strain cdc53, stronger effect = lower value 0.948 | S. cerevisiae deletion strains, locus YDL214C, strain PRR2, stronger effect = lower value 0.925 | S. cerevisiae deletion strains, locus YDR052C, strain DBF4, stronger effect = lower value 0.956 | S. cerevisiae deletion strains, locus YDR054C, strain cdc34, stronger effect = lower value 0.958 | S. cerevisiae deletion strains, locus YDR226W, strain ADK1, stronger effect = lower value 0.955 | S. cerevisiae deletion strains, locus YDR477W, strain SNF1, stronger effect = lower value 0.913 | S. cerevisiae deletion strains, locus YER123W, strain YCK3, stronger effect = lower value 0.9 | S. cerevisiae deletion strains, locus YER133W, strain GLC7, stronger effect = lower value 0.879 | S. cerevisiae deletion strains, locus YFL009W, strain cdc4, stronger effect = lower value 0.957 | S. cerevisiae deletion strains, locus YFL029C, strain CAK1, stronger effect = lower value 0.95 | S. cerevisiae deletion strains, locus YFR003C, strain YPI1, stronger effect = lower value 0.961 | S. cerevisiae deletion strains, locus YFR019W, strain FAB1, stronger effect = lower value 0.952 | S. cerevisiae deletion strains, locus YFR028C, strain CDC14, stronger effect = lower value 0.956 | S. cerevisiae deletion strains, locus YGR040W, strain KSS1, stronger effect = lower value 0.912 | S. cerevisiae deletion strains, locus YGR052W, strain FMP48, stronger effect = lower value 0.933 | S. cerevisiae deletion strains, locus YGR092W, strain DBF2, stronger effect = lower value 0.931 | [7] 0.909 | S. cerevisiae deletion strains, locus YHR079C, strain IRE1, stronger effect = lower value 0.894 | S. cerevisiae deletion strains, locus YHR082C, strain KSP1, stronger effect = lower value 0.993 | S. cerevisiae deletion strains, locus YHR205W, strain SCH9, stronger effect = lower value 0.904 | S. cerevisiae deletion strains, locus YIL147C, strain SLN1, stronger effect = lower value 0.963 | S. cerevisiae deletion strains, locus YJL095W, strain BCK1, stronger effect = lower value 0.839 | S. cerevisiae deletion strains, locus YJL128C, strain PBS2, stronger effect = lower value 0.901 | S. cerevisiae deletion strains, locus YJL157C, strain FAR1, stronger effect = lower value 0.92 | S. cerevisiae deletion strains, locus YJR016C, strain ILV3, stronger effect = lower value 0.96 | S. cerevisiae deletion strains, locus YJR066W, strain TOR1 (second series), stronger effect = lower value 0.861 | S. cerevisiae deletion strains, locus YJR066W, strain TOR1, stronger effect = lower value 1.03 | S. cerevisiae deletion strains, locus YKL048C, strain ELM1, stronger effect = lower value 0.928 | S. cerevisiae deletion strains, locus YKL067W, strain YNK1, stronger effect = lower value 0.929 | S. cerevisiae deletion strains, locus YKL101W, strain HSL1, stronger effect = lower value 0.922 | S. cerevisiae deletion strains, locus YKL193C, strain SDS22, stronger effect = lower value 0.95 | S. cerevisiae deletion strains, locus YKL203C, strain TOR2, stronger effect = lower value 0.978 | S. cerevisiae deletion strains, locus YLR133W, strain CKI1, stronger effect = lower value 0.944 | S. cerevisiae deletion strains, locus YLR403W, strain SFP1, stronger effect = lower value 0.921 | S. cerevisiae deletion strains, locus YML070W, strain DAK1, stronger effect = lower value 0.911 | S. cerevisiae deletion strains, locus YMR001C, strain CDC5, stronger effect = lower value 0.956 | S. cerevisiae deletion strains, locus YMR205C, strain PFK2 (second series), stronger effect = lower value 0.927 | S. cerevisiae deletion strains, locus YMR277W, strain FCP1, stronger effect = lower value 0.96 | S. cerevisiae deletion strains, locus YNL006W, strain LST8, stronger effect = lower value 0.954 | S. cerevisiae deletion strains, locus YNL020C, strain ARK1, stronger effect = lower value 0.932 | S. cerevisiae deletion strains, locus YNL161W, strain CBK1, stronger effect = lower value 0.95 | S. cerevisiae deletion strains, locus YNL183C, strain NPR1, stronger effect = lower value 0.977 | S. cerevisiae deletion strains, locus YNL207W, strain RIO2, stronger effect = lower value 0.965 | S. cerevisiae deletion strains, locus YNL222W, strain SSU72, stronger effect = lower value 0.959 | S. cerevisiae deletion strains, locus YNL307C, strain MCK1 (second series), stronger effect = lower value 0.94 | S. cerevisiae deletion strains, locus YOL078W, strain AVO1, stronger effect = lower value 0.952 | S. cerevisiae deletion strains, locus YOL136C, strain PFK27, stronger effect = lower value 0.914 | S. cerevisiae deletion strains, locus YOR061W, strain CKA2, stronger effect = lower value 0.945 | S. cerevisiae deletion strains, locus YOR119C, strain RIO1, stronger effect = lower value 0.951 | S. cerevisiae deletion strains, locus YOR231W, strain MKK1, stronger effect = lower value 0.943 | S. cerevisiae deletion strains, locus YOR329C, strain SCD5, stronger effect = lower value 0.961 | S. cerevisiae deletion strains, locus YPL031C, strain PHO85, stronger effect = lower value 0.899 | S. cerevisiae deletion strains, locus YPL153C, strain RAD53, stronger effect = lower value 0.905 | S. cerevisiae deletion strains, locus YPL204W, strain HRR25, stronger effect = lower value 0.891 | S. cerevisiae deletion strains, locus YPL209C, strain IPL1, stronger effect = lower value 0.957 | S. cerevisiae deletion strains, locus YPL256C, strain CLN2, stronger effect = lower value 0.87 | S. cerevisiae deletion strains, locus YPR025C, strain CCL1, stronger effect = lower value 0.952 | S. cerevisiae deletion strains, locus YPR106W, strain ISR1, stronger effect = lower value 0.949 | S. cerevisiae deletion strains, locus YPR111W, strain DBF20, stronger effect = lower value 0.943 | S. cerevisiae deletion strains, strain NNK1, stronger effect = lower value 0.937 | S. cerevisiae deletion strains, strain TSCII, stronger effect = lower value 0.953
active: S. cerevisiae deletion strains, locus YLR113W, strain HOG1, stronger effect = lower value 0.861
